# Laboratory results reported in the supplement of paper PMC4466140.
# Key:
# Assay in all cases: SPOT peptide array binding signal intensity (averaged, normalized) (arbitrary units (background-subtracted, floor 0; scale differs between SH3 domains)); higher = stronger binding of the SH3 domain to the peptide
# CaNbp2 = biological target: CaNbp2
# Summary of the method: (§1)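 Peptides were synthetic 15-mers on cellulose membranes, with every cysteine replaced by serine. They were incubated overnight at 4°C with GST-SH3 domains from four yeast species at 10 μg/ml in TBS-based blocking buffer. Binding signal, the replicate-averaged normalized and background-subtracted spot intensity, is in arbitrary units that differ between domains.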
# CaRvs167 = biological target: CaRvs167
# Summary of the method: as §1
# CaRvs167-3 = biological target: CaRvs167-3
# Summary of the method: as §1
# CaSho1 = biological target: CaSho1
# Summary of the method: as §1
# CaSla1-D1-D2 = biological target: CaSla1-D1-D2
# Summary of the method: as §1
# CaSla1-D3 = biological target: CaSla1-D3
# Summary of the method: as §1
# ScAbp1 = biological target: ScAbp1
# Summary of the method: as §1
# ScBbc1 = biological target: ScBbc1
# Summary of the method: as §1
# ScBem1-D1 = biological target: ScBem1-D1
# Summary of the method: as §1
# ScBzz1-D1 = biological target: ScBzz1-D1
# Summary of the method: as §1
# ScBzz1-D2 = biological target: ScBzz1-D2
# Summary of the method: as §1
# ScCyk3 = biological target: ScCyk3
# Summary of the method: as §1
# ScFus1 = biological target: ScFus1
# Summary of the method: as §1
# ScHof1 = biological target: ScHof1
# Summary of the method: as §1
# ScHse1 = biological target: ScHse1
# Summary of the method: as §1
# ScLsb1 = biological target: ScLsb1
# Summary of the method: as §1
# ScLsb2 = biological target: ScLsb2
# Summary of the method: as §1
# ScLsb3 = biological target: ScLsb3
# Summary of the method: as §1
# ScLsb4 = biological target: ScLsb4
# Summary of the method: as §1
# ScMyo3 = biological target: ScMyo3
# Summary of the method: as §1
# ScMyo5 = biological target: ScMyo5
# Summary of the method: as §1
# ScNbp2 = biological target: ScNbp2
# Summary of the method: as §1
# ScPex13 = biological target: ScPex13
# Summary of the method: as §1
# ScRvs167 = biological target: ScRvs167
# Summary of the method: as §1
# ScSho1 = biological target: ScSho1
# Summary of the method: as §1
# ScSla1-D1-D2 = biological target: ScSla1-D1-D2
# Summary of the method: as §1
# ScSla1-D3 = biological target: ScSla1-D3
# Summary of the method: as §1
# SpAbp1-D1 = biological target: SpAbp1-D1
# Summary of the method: as §1
# SpBbc1 = biological target: SpBbc1
# Summary of the method: as §1
# SpBzz1-D1 = biological target: SpBzz1-D1
# Summary of the method: as §1
# SpBzz1-D2 = biological target: SpBzz1-D2
# Summary of the method: as §1
# SpCyk3 = biological target: SpCyk3
# Summary of the method: as §1
# SpHof1 = biological target: SpHof1
# Summary of the method: as §1
# SpHof1-2 = biological target: SpHof1-2
# Summary of the method: as §1
# SpHof1-3 = biological target: SpHof1-3
# Summary of the method: as §1
# SpHse1 = biological target: SpHse1
# Summary of the method: as §1
# SpLsb1 = biological target: SpLsb1
# Summary of the method: as §1
# SpLsb4 = biological target: SpLsb4
# Summary of the method: as §1
# SpMyo1 = biological target: SpMyo1
# Summary of the method: as §1
# SpNbp2 = biological target: SpNbp2
# Summary of the method: as §1
# SpPex13 = biological target: SpPex13
# Summary of the method: as §1
# SpRvs167 = biological target: SpRvs167
# Summary of the method: as §1
# SpSla1-D1-D2 = biological target: SpSla1-D1-D2
# Summary of the method: as §1
# SpSla1-D3 = biological target: SpSla1-D3
# Summary of the method: as §1
# AgAbp1 = biological target: AgAbp1
# Summary of the method: as §1
# AgBbc1 = biological target: AgBbc1
# Summary of the method: as §1
# AgBem1-D1 = biological target: AgBem1-D1
# Summary of the method: as §1
# AgBzz1-D1 = biological target: AgBzz1-D1
# Summary of the method: as §1
# AgBzz1-D2 = biological target: AgBzz1-D2
# Summary of the method: as §1
# AgCyk3 = biological target: AgCyk3
# Summary of the method: as §1
# AgFus1 = biological target: AgFus1
# Summary of the method: as §1
# AgHof1 = biological target: AgHof1
# Summary of the method: as §1
# AgHse1 = biological target: AgHse1
# Summary of the method: as §1
# AgLsb1 = biological target: AgLsb1
# Summary of the method: as §1
# AgLsb4 = biological target: AgLsb4
# Summary of the method: as §1
# AgMyo5 = biological target: AgMyo5
# Summary of the method: as §1
# AgNbp2 = biological target: AgNbp2
# Summary of the method: as §1
# AgRvs167 = biological target: AgRvs167
# Summary of the method: as §1
# AgSho1 = biological target: AgSho1
# Summary of the method: as §1
# AgSla1-D1-D2 = biological target: AgSla1-D1-D2
# Summary of the method: as §1
# AgSla1-D3 = biological target: AgSla1-D3
# Summary of the method: as §1
# CaAbp1-D1 = biological target: CaAbp1-D1
# Summary of the method: as §1
# CaAbp1-D2 = biological target: CaAbp1-D2
# Summary of the method: as §1
# CaBbc1 = biological target: CaBbc1
# Summary of the method: as §1
# CaBem1-D1 = biological target: CaBem1-D1
# Summary of the method: as §1
# CaBzz1-D1 = biological target: CaBzz1-D1
# Summary of the method: as §1
# CaBzz1-D2 = biological target: CaBzz1-D2
# Summary of the method: as §1
# CaCyk3 = biological target: CaCyk3
# Summary of the method: as §1
# CaFus1 = biological target: CaFus1
# Summary of the method: as §1
# CaHof1 = biological target: CaHof1
# Summary of the method: as §1
# CaHse1 = biological target: CaHse1
# Summary of the method: as §1
# CaLsb1 = biological target: CaLsb1
# Summary of the method: as §1
# CaLsb4 = biological target: CaLsb4
# Summary of the method: as §1
# CaMyo5 = biological target: CaMyo5
# Summary of the method: as §1
binder,measurement,setting,value
FYNRTAFQLPGDARV,SPOT peptide array binding signal intensity,CaNbp2,22
same,SPOT peptide array binding signal intensity,CaRvs167,≤ 0
same,SPOT peptide array binding signal intensity,CaRvs167-3,3.5
same,SPOT peptide array binding signal intensity,CaSho1,11.5
same,SPOT peptide array binding signal intensity,CaSla1-D1-D2,≤ 0
same,SPOT peptide array binding signal intensity,CaSla1-D3,≤ 0
same,SPOT peptide array binding signal intensity,ScAbp1,2.5
same,SPOT peptide array binding signal intensity,ScBbc1,3.5
same,SPOT peptide array binding signal intensity,ScBem1-D1,0.5
same,SPOT peptide array binding signal intensity,ScBzz1-D1,22
same,SPOT peptide array binding signal intensity,ScBzz1-D2,36
same,SPOT peptide array binding signal intensity,ScCyk3,20
same,SPOT peptide array binding signal intensity,ScFus1,≤ 0
same,SPOT peptide array binding signal intensity,ScHof1,≤ 0
same,SPOT peptide array binding signal intensity,ScHse1,61.5
same,SPOT peptide array binding signal intensity,ScLsb1,554
same,SPOT peptide array binding signal intensity,ScLsb2,843
same,SPOT peptide array binding signal intensity,ScLsb3,≤ 0
same,SPOT peptide array binding signal intensity,ScLsb4,≤ 0
same,SPOT peptide array binding signal intensity,ScMyo3,40
same,SPOT peptide array binding signal intensity,ScMyo5,12.5
same,SPOT peptide array binding signal intensity,ScNbp2,≤ 0
same,SPOT peptide array binding signal intensity,ScPex13,≤ 0
same,SPOT peptide array binding signal intensity,ScRvs167,≤ 0
same,SPOT peptide array binding signal intensity,ScSho1,1
same,SPOT peptide array binding signal intensity,ScSla1-D1-D2,≤ 0
same,SPOT peptide array binding signal intensity,ScSla1-D3,1
same,SPOT peptide array binding signal intensity,SpAbp1-D1,≤ 0
same,SPOT peptide array binding signal intensity,SpBbc1,0.5
same,SPOT peptide array binding signal intensity,SpBzz1-D1,86
same,SPOT peptide array binding signal intensity,SpBzz1-D2,≤ 0
same,SPOT peptide array binding signal intensity,SpCyk3,2
same,SPOT peptide array binding signal intensity,SpHof1,4
same,SPOT peptide array binding signal intensity,SpHof1-2,1.5
same,SPOT peptide array binding signal intensity,SpHof1-3,22.5
same,SPOT peptide array binding signal intensity,SpHse1,21.5
same,SPOT peptide array binding signal intensity,SpLsb1,216
same,SPOT peptide array binding signal intensity,SpLsb4,≤ 0
same,SPOT peptide array binding signal intensity,SpMyo1,17.5
same,SPOT peptide array binding signal intensity,SpNbp2,2.5
same,SPOT peptide array binding signal intensity,SpPex13,2
same,SPOT peptide array binding signal intensity,SpRvs167,≤ 0
same,SPOT peptide array binding signal intensity,SpSla1-D1-D2,≤ 0
same,SPOT peptide array binding signal intensity,SpSla1-D3,0.5
APKREAPKPPANTSP,SPOT peptide array binding signal intensity,AgAbp1,1
same,SPOT peptide array binding signal intensity,AgBbc1,112
same,SPOT peptide array binding signal intensity,AgBem1-D1,34
same,SPOT peptide array binding signal intensity,AgBzz1-D1,178
same,SPOT peptide array binding signal intensity,AgBzz1-D2,2.5
same,SPOT peptide array binding signal intensity,AgCyk3,≤ 0
same,SPOT peptide array binding signal intensity,AgFus1,≤ 0
same,SPOT peptide array binding signal intensity,AgHof1,6
same,SPOT peptide array binding signal intensity,AgHse1,≤ 0
same,SPOT peptide array binding signal intensity,AgLsb1,4.5
same,SPOT peptide array binding signal intensity,AgLsb4,≤ 0
same,SPOT peptide array binding signal intensity,AgMyo5,265
same,SPOT peptide array binding signal intensity,AgNbp2,382
same,SPOT peptide array binding signal intensity,AgRvs167,≤ 0
same,SPOT peptide array binding signal intensity,AgSho1,≤ 0
same,SPOT peptide array binding signal intensity,AgSla1-D1-D2,≤ 0
same,SPOT peptide array binding signal intensity,AgSla1-D3,8
same,SPOT peptide array binding signal intensity,CaAbp1-D1,6
same,SPOT peptide array binding signal intensity,CaAbp1-D2,11
same,SPOT peptide array binding signal intensity,CaBbc1,251
same,SPOT peptide array binding signal intensity,CaBem1-D1,14
same,SPOT peptide array binding signal intensity,CaBzz1-D1,2040
same,SPOT peptide array binding signal intensity,CaBzz1-D2,2090
same,SPOT peptide array binding signal intensity,CaCyk3,≤ 0
same,SPOT peptide array binding signal intensity,CaFus1,18
same,SPOT peptide array binding signal intensity,CaHof1,≤ 0
same,SPOT peptide array binding signal intensity,CaHse1,1.5
same,SPOT peptide array binding signal intensity,CaLsb1,≤ 0
same,SPOT peptide array binding signal intensity,CaLsb4,≤ 0
same,SPOT peptide array binding signal intensity,CaMyo5,1.75
same,SPOT peptide array binding signal intensity,CaNbp2,1520
same,SPOT peptide array binding signal intensity,CaRvs167,0.5
same,SPOT peptide array binding signal intensity,CaRvs167-3,2
same,SPOT peptide array binding signal intensity,CaSho1,≤ 0
same,SPOT peptide array binding signal intensity,CaSla1-D1-D2,106
same,SPOT peptide array binding signal intensity,CaSla1-D3,0.25
same,SPOT peptide array binding signal intensity,ScAbp1,≤ 0
same,SPOT peptide array binding signal intensity,ScBbc1,156
same,SPOT peptide array binding signal intensity,ScBem1-D1,4.5
same,SPOT peptide array binding signal intensity,ScBzz1-D1,348
same,SPOT peptide array binding signal intensity,ScBzz1-D2,5
same,SPOT peptide array binding signal intensity,ScCyk3,≤ 0
same,SPOT peptide array binding signal intensity,ScFus1,≤ 0
same,SPOT peptide array binding signal intensity,ScHof1,≤ 0
same,SPOT peptide array binding signal intensity,ScHse1,≤ 0
same,SPOT peptide array binding signal intensity,ScLsb1,≤ 0
same,SPOT peptide array binding signal intensity,ScLsb2,≤ 0
same,SPOT peptide array binding signal intensity,ScLsb3,4.5
same,SPOT peptide array binding signal intensity,ScLsb4,≤ 0
same,SPOT peptide array binding signal intensity,ScMyo3,616
same,SPOT peptide array binding signal intensity,ScMyo5,414
same,SPOT peptide array binding signal intensity,ScNbp2,1140
same,SPOT peptide array binding signal intensity,ScPex13,47.8
same,SPOT peptide array binding signal intensity,ScRvs167,1
same,SPOT peptide array binding signal intensity,ScSho1,≤ 0
same,SPOT peptide array binding signal intensity,ScSla1-D1-D2,738
same,SPOT peptide array binding signal intensity,ScSla1-D3,16.2
same,SPOT peptide array binding signal intensity,SpAbp1-D1,15
same,SPOT peptide array binding signal intensity,SpBbc1,1
same,SPOT peptide array binding signal intensity,SpBzz1-D1,86
